Laboratory results taken from PubChem BioAssay (NCATS).
Inconclusive results are not listed. Activity calls are given as the source filed them. Unless noted, calls follow the shape of the full dose curve.

Legend:
[1] = biological target: Bile acid receptor (Homo sapiens) (UniProt Q96RI1); assay: qHTS assay for small molecule antagonists of farnesoid X receptor signaling (AID 588526); also: % is scaled to controls: 0 for no effect and ±100 for the full control effect
Summary of the method: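 Beta-lactamase reporter antagonist mode: HEK293T FXR-UAS-bla cells, titrated compound, CDCA stimulation, 16 h 37 C, CCF4 dye 2 h RT. Data normalized to CDCA 50 uM and DMSO; Hill-fit IC50.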

[2] = biological target: Glucocorticoid receptor (Homo sapiens) (UniProt P04150); assay: qHTS assay for small molecule agonists of glucocorticoid receptor signaling (AID 588532; active = well fitted curve in the direction sought with a large enough effect in the signal ratio, with a control signal flat; the % refers to the signal ratio;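 also: 100% = dexamethasone at 0.1 µM and 0% = DMSO only wells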); settings: HeLa MMTV-bla, beta-lactamase ratio, agonist, 18 h; stronger effect = higher value; percent of dexamethasone control, DMSO zero
Summary of the method: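 Using MMTV-bla HeLa cells in medium with 1% stripped FBS and 25 mM HEPES, compounds were titrated and incubated overnight-length (18 h). Beta-lactamase cleavage of CCF4 was quantified by dual-emission fluorescence.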

[3] = biological target: Glucocorticoid receptor (Homo sapiens) (UniProt P04150); assay: qHTS assay for small molecule antagonists of glucocorticoid receptor signaling (AID 588533; active = well fitted inhibition curve with a large enough effect in the signal ratio, with a control signal flat, not every such curve was filed as active; the % refers to the signal ratio;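 also: cells stimulated with 2 nM dexamethasone as agonist; % is scaled to controls: 0 for no effect and ±100 for the full control effect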)
Summary of the method: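 Antagonist-mode qHTS: compound titrations added to GRE-bla HeLa cells, then dexamethasone 2 nM final; 18 h, 37 C. CCF4 FRET fluorescence normalized to dexamethasone and DMSO; IC50 from Hill fit.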

[4] = biological target: Vitamin D3 receptor (Homo sapiens) (UniProt P11473); assay: qHTS assay for small molecule antagonists of vitamin D receptor signaling (AID 588541);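 also: receptor activated by calcitriol during compound treatment; series mostly up to about 77 µM; % is scaled to controls: 0 for no effect and ±100 for the full control effect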
Summary of the method: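 Antagonist-mode beta-lactamase reporter assay: HEK293T VDR-UAS-bla cells were exposed to titrated compound alongside 1-alpha,25-dihydroxyvitamin D3 at 3 nM final for 16 h. Values were normalized to the 50 nM agonist control and DMSO basal, with IC50 and efficacy from Hill equation fits.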

[5] = biological target: Vitamin D3 receptor (Homo sapiens) (UniProt P11473); assay: qHTS assay for small molecule agonists of vitamin D receptor signaling (AID 588543);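 also: 0% = DMSO basal and 100% = reference agonist control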
Summary of the method: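 GeneBLAzer VDR-UAS-bla HEK293T cells in 2% charcoal-stripped FBS medium were dosed with compound titrations for 16 h at 37 °C; CCF4 β-lactamase readout (405 nm ex, 460/530 nm em). EC50 and efficacy from Hill fits, normalized to 50 nM calcitriol (100%) and DMSO (0%).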

[6] = qHTS assay for small molecule agonists of retinoid X receptor alpha signaling (AID 588544); settings: HEK293T RXRa-UAS-bla, beta-lactamase reporter, 18 h; 530 nm emission;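 as to activation: 0% = DMSO basal wells and 100% = reference agonist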
[7] = biological target: Retinoic acid receptor RXR-alpha (Homo sapiens) (UniProt P19793); assay: as above
[8] = biological target: Thyroid hormone receptor beta (Homo sapiens) (UniProt P10828); assay: qHTS assay for small molecule agonists of thyroid hormone receptor beta signaling (AID 588545)
Summary of the method: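 Cells (2500/well) were seeded, incubated 4 hrs at 37 C, dosed with a compound series, incubated 18 hrs, loaded with CCF4 dye for 2 hrs at RT, then read for fluorescence. Data were scaled between DMSO (0%) and 10 nM T3 (100%).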

[9] = qHTS assay for small molecule antagonists of retinoid X receptor alpha signaling (AID 588546; active = well fitted inhibition curve with a large enough effect in the signal ratio, with a control signal flat, not every such curve was filed as active; the % refers to the signal ratio;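 also: cells stimulated with 9-cis-retinoic acid as agonist; % is scaled to controls: 0 for no effect and ±100 for the full control effect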); settings: HEK293T RXRa-UAS-bla, beta-lactamase ratio, antagonist mode; measured here: W530 green channel, cytotoxicity proxy
Summary of the method: (§1)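 Beta-lactamase reporter inhibition, read as CCF4 fluorescence ratio (ex 405, em 460/530 nm) after 2 h at RT. HEK293T UAS-bla cells, 2500/well, were stimulated with 9-cis-RA at 500 or 100 nM final alongside test compound for 18 h at 37 C.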

[10] = biological target: Retinoic acid receptor RXR-alpha (Homo sapiens) (UniProt P19793); assay: as above; settings: HEK293T RXRa-UAS-bla, beta-lactamase ratio, antagonist mode
Summary of the method: as §1

[11] = biological target: Thyroid hormone receptor beta (Homo sapiens) (UniProt P10828); assay: qHTS assay for small molecule antagonists of thyroid hormone receptor beta signaling (AID 588547; active = well fitted inhibition curve with a large enough effect in the signal ratio, with a control signal flat, not every such curve was filed as active; the % refers to the signal ratio); settings: TR-UAS-bla HEK293, beta-lactamase ratio, antagonist mode, 18 h
Summary of the method: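 Inhibition of T3-driven (0.4nM final) beta-lactamase reporter activity was measured over 0.59 nM to 92 uM compound after 18 h at 37 C. The cells were GripTite HEK293 TR-UAS-bla in charcoal/dextran-stripped serum, with CCF4 ratio read-out and IC50 from Hill fits.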

[12] = biological target: Voltage-gated inwardly rectifying potassium channel KCNH2 (Homo sapiens) (UniProt Q12809); assay: qHTS Assay for Small Molecule Inhibitors of the Human hERG Channel Activity (AID 588834; active = well fitted inhibition curve with a large enough effect;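 also: top concentration of the series differs between compounds; % is scaled to controls: 0 for no effect and ±100 for the full control effect; lower thallium flux fluorescence means stronger hERG block; nearly all actives have a fitted effect of over 50% in size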)
Summary of the method: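 In hERG-transduced U2OS cells, dye-loaded for 1 hr at room temperature in dark, test compounds incubated 10 min at 37 °C before thallium stimulation. AC50 values derived by Hill modelling of concentration-response.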

[13] = qHTS assay for small molecule agonists of the antioxidant response element (ARE) signaling pathway (AID 651741; active = well fitted activation curve with a large enough effect in the signal ratio; the % refers to the signal ratio; also: % of control where 0% means no effect)
Summary of the method: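 Agonist activity is measured as ARE-driven beta-lactamase expression in a stable HepG2 reporter line, using 16 h compound treatment at 37 C and a FRET substrate fluorescence readout after 2 h.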

[14] = qHTS assay for small molecule activators of the p53 signaling pathway (AID 651743; active = well fitted activation curve with a large enough effect in the signal ratio, not every such curve was filed as active; the % refers to the signal ratio; also: series mostly up to about 92 µM; % of control where 0% means no effect); settings: HCT-116 p53RE-bla, beta-lactamase FRET ratio, 16 h; stronger effect = higher value
Summary of the method: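 A beta-lactamase reporter under p53 response element control, stably carried by HCT-116 cells, reported pathway activation. Test compounds were applied for 16 hours at 37 C, and fluorescence was measured 2 hours after adding the B/G FRET substrate.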

[15] = qHTS assay for small molecule activators of the nuclear factor-kappa B (NF-kB) signaling pathway (AID 651749; active = well fitted activation curve with a large enough effect in the signal ratio; the % refers to the signal ratio; also: series mostly up to about 77 µM; % of control where 0% means no effect); settings: NF-kB-bla ME-180 cells, beta-lactamase FRET ratio, 16 h; stronger effect = higher value
Summary of the method: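 FRET-based beta-lactamase detection in ME-180 cells reports NF-kB response-element-driven transcription following overnight (16 hr) compound treatment.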

[16] = biological target: Peroxisome proliferator-activated receptor gamma (Homo sapiens) (UniProt P37231); assay: qHTS assay for small molecule agonists of peroxisome proliferator-activated receptor gamma signaling (AID 588536; active = well fitted curve in the direction sought with a large enough effect in the signal ratio, with a control signal flat, not every such curve was filed as active; the % refers to the signal ratio;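 also: 0% = DMSO basal wells and 100% = rosiglitazone at 2 µM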)
Summary of the method: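 Beta-lactamase reporter read-out: CCF4 fluorescence (ex 405, em 460/530 nm) after 2 h at RT. HEK293 GeneBLAzer cells were treated for 16 h at 37 C. Hill fits gave EC50 and efficacy versus 2 uM rosiglitazone (100%) and DMSO (0%).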

[17] = biological target: Peroxisome proliferator-activated receptor gamma (Homo sapiens) (UniProt P37231); assay: qHTS assay for small molecule antagonists of peroxisome proliferator-activated receptor gamma signaling (AID 588537; active = well fitted inhibition curve with a large enough effect in the signal ratio, with a control signal flat, not every such curve was filed as active; the % refers to the signal ratio;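 also: reporter cells co-stimulated with 50 nM rosiglitazone agonist during compound treatment; % of control where 0% means no effect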)
Summary of the method: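 Cell-based beta-lactamase assay; GW9662 served as the antagonist control. Stimulation used rosiglitazone, final 50 nM, 16 h, 37 C.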

[18] = qHTS assay for small molecule antagonists of peroxisome proliferator-activated receptor delta signaling (AID 588535; active = well fitted inhibition curve with a large enough effect in the signal ratio, with a control signal flat, not every such curve was filed as active; the % refers to the signal ratio;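 as to max response: cells co-treated with a PPAR-delta agonist as stimulator during compound exposure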); settings: HEK293T PPARd-UAS-bla, beta-lactamase FRET ratio, 18 h; 460 nm channel
Summary of the method: (§2)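 Antagonist-mode qHTS using GeneBLAzer PPAR-delta-UAS-bla HEK293T cells; compound exposure 18 hrs at 37 C over a titration. Ratiometric CCF4 fluorescence at 460/530 nm; concentration-response points fitted to the Hill equation.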

[19] = biological target: Peroxisome proliferator-activated receptor delta (Homo sapiens) (UniProt Q03181); assay: as above
Summary of the method: as §2

Sequence of Glucocorticoid receptor (Homo sapiens) (P04150 whole entry, looked up): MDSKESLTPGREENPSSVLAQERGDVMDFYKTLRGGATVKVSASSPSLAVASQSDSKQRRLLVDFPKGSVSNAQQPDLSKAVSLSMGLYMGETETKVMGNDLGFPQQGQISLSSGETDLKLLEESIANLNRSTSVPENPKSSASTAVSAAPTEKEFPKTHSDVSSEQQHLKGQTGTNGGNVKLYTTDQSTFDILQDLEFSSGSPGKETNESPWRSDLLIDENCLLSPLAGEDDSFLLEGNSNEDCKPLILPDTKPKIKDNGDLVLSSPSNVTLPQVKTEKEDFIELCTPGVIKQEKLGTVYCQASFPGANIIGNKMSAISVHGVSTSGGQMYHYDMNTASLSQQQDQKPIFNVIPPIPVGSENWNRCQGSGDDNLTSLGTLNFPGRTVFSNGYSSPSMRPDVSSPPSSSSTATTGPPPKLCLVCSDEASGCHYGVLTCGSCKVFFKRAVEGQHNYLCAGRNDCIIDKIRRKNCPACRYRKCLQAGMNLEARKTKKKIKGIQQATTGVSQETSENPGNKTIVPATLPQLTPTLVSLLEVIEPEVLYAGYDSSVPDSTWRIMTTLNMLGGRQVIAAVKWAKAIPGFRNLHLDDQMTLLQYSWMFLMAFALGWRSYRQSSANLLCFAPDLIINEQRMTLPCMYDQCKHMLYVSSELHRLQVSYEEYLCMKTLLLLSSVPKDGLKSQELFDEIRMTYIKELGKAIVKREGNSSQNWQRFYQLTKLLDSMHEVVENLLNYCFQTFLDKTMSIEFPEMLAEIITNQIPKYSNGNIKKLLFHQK
Sequence of Vitamin D3 receptor (Homo sapiens) (P11473 whole entry, looked up): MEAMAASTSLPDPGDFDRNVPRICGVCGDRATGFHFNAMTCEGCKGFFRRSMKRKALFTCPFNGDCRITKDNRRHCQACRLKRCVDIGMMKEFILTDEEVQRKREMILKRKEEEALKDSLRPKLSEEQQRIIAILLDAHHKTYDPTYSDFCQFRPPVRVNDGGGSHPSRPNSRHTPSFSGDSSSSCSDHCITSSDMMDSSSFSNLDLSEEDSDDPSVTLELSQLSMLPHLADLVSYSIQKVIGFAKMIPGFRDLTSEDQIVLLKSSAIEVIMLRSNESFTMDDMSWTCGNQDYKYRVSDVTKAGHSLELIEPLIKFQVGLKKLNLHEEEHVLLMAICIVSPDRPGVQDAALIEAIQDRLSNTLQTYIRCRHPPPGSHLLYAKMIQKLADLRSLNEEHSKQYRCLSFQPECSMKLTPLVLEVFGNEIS
Sequence of Retinoic acid receptor RXR-alpha (Homo sapiens) (P19793 whole entry, looked up): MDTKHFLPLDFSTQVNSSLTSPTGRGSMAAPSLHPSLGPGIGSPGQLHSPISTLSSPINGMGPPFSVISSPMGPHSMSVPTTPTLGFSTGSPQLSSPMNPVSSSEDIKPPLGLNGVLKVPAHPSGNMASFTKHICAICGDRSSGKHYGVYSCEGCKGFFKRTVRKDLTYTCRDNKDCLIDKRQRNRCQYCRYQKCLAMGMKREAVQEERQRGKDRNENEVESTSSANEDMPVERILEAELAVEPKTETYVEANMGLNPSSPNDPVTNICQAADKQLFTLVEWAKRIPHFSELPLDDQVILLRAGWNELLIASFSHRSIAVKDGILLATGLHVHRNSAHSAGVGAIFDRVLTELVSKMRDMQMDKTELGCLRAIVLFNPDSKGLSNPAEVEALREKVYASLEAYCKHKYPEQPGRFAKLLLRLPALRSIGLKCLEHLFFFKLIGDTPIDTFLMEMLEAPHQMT
Sequence of Thyroid hormone receptor beta (Homo sapiens) (P10828 whole entry, looked up): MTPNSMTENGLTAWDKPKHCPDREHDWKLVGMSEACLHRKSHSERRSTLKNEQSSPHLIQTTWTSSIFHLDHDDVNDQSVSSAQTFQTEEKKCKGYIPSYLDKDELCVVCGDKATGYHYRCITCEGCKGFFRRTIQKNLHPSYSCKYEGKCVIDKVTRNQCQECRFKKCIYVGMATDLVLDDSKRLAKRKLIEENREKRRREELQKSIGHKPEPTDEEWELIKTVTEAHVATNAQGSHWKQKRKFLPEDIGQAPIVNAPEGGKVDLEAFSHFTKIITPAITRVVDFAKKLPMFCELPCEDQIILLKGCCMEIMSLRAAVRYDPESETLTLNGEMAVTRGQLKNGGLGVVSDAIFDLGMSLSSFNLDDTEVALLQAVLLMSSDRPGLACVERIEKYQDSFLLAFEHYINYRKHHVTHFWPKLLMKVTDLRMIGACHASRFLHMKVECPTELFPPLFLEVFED
Sequence of Bile acid receptor (Homo sapiens) (Q96RI1 whole entry, looked up): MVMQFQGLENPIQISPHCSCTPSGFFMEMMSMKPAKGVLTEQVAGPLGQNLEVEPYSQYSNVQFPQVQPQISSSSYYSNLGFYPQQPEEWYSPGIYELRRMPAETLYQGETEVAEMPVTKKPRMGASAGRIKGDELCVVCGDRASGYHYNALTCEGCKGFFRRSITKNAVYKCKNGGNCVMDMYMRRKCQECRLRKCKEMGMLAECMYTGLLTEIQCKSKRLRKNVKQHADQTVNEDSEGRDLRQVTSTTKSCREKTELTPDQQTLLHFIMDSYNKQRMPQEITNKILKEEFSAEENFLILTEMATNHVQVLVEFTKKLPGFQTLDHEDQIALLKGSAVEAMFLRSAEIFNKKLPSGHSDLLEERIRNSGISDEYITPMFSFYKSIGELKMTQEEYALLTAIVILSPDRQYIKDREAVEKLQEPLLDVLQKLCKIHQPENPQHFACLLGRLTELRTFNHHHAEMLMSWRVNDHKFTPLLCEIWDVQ
Sequence of Peroxisome proliferator-activated receptor delta (Homo sapiens) (Q03181 whole entry, looked up): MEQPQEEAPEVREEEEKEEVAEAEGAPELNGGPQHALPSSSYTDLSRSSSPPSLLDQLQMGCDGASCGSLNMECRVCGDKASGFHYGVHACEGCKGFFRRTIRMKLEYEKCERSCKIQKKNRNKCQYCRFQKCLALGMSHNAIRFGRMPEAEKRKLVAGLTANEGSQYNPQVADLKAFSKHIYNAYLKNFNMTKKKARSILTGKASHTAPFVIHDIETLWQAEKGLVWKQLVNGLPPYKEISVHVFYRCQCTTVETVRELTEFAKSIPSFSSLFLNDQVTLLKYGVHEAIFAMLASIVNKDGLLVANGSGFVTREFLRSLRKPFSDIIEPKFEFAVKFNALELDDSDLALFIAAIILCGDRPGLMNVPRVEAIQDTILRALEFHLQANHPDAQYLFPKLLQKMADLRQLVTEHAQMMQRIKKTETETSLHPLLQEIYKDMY
Sequence of Voltage-gated inwardly rectifying potassium channel KCNH2 (Homo sapiens) (Q12809 whole entry, looked up): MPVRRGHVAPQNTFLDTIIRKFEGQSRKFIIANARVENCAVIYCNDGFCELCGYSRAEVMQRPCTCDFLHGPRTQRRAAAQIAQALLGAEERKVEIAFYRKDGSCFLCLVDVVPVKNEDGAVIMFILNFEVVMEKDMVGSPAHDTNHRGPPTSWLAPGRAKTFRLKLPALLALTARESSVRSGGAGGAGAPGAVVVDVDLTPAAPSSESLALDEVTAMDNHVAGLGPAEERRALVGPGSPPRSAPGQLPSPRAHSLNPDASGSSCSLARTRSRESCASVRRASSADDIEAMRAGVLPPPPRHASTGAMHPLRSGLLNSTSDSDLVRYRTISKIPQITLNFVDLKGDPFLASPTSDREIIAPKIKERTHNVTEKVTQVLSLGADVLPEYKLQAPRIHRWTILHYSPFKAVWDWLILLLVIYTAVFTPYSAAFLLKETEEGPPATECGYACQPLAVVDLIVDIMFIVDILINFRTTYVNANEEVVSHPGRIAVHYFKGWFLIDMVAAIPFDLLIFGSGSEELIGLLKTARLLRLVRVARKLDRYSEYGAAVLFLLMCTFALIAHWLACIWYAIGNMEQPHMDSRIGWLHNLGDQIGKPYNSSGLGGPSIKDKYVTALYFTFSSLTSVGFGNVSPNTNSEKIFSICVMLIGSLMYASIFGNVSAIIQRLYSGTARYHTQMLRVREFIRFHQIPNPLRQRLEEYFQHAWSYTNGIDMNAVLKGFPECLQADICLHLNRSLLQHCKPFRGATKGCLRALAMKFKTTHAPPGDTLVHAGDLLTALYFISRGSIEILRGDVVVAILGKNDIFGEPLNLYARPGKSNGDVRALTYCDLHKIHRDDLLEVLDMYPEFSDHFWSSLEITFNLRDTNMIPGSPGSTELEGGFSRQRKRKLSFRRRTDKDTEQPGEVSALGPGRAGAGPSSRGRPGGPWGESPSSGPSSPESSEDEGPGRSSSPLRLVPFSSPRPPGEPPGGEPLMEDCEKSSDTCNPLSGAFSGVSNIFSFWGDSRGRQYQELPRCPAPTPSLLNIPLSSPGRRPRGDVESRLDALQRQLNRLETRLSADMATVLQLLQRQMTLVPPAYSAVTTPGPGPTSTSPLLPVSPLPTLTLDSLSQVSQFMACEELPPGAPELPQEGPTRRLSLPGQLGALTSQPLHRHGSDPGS
Sequence of Peroxisome proliferator-activated receptor gamma (Homo sapiens) (P37231 whole entry, looked up): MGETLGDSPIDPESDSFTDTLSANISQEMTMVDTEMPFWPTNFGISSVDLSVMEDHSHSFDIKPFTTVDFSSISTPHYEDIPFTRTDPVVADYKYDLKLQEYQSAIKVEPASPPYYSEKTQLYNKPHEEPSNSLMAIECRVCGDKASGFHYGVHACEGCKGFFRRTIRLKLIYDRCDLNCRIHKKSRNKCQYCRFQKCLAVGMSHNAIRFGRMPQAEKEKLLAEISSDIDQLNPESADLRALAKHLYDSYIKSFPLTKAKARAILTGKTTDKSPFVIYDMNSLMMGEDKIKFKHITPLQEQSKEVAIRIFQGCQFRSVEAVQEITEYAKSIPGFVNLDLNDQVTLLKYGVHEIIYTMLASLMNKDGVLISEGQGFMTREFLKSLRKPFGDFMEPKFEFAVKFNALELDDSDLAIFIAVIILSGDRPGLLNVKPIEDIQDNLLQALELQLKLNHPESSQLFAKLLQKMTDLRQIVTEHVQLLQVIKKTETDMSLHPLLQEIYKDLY

CN(C)CCCCl
-11.7%: max response [6]
inactive: outcome [1] | activation [2] 13.4% | outcome [3] | outcome [4] | outcome [5] | outcome [7] | outcome [8] | max response [10] -2.2% | activity change % (negative = inhibition) [11] 10.5% | Potency [12] | Potency [13] | activation [14] -1.08% | activation [15] 0.444%
-4.19%: max response [9]

Cc1cc([N+](=O)[O-])ccc1N
-1.24%: max response [6]
inactive: outcome [1] | activation [2] -2.44% | outcome [3] | outcome [16] | outcome [17] | outcome [4] | outcome [5] | outcome [7] | outcome [8] | max response [10] 2.58% | activity change % (negative = inhibition) [11] -9.22% | Potency [13] | activation [14] -4.49% | activation [15] -0.648%
-8.79%: max response [9]

CCCCCO
-7.88%: max response [6]
inactive: outcome [1] | activation [2] 4.01% | Potency [19] | outcome [4] | outcome [5] | outcome [7] | outcome [8] | max response [10] 1.09% | activity change % (negative = inhibition) [11] 2.41% | Potency [12] | Potency [13] | activation [14] 0.0408% | activation [15] -0.261%
-5.62%: max response [9]
-5.82%: max response [18]

Cc1ccc(C#N)cc1
-7.41%: max response [18]
3.27%: max response [6]
inactive: outcome [1] | outcome [3] | Potency [19] | outcome [16] | outcome [17] | outcome [4] | outcome [5] | outcome [7] | outcome [8] | max response [10] 0.597% | activity change % (negative = inhibition) [11] 4.16% | Potency [12] | activation [15] 0.0681%
-3.82%: max response [9]

Cc1ccc(C)c(O)c1
7.19%: max response [18]
0.17%: max response [6]
-5.88%: max response [9]
inactive: outcome [1] | activation [2] 4.8% | Potency [19] | outcome [16] | outcome [4] | outcome [5] | outcome [7] | outcome [8] | max response [10] 6.26% | activity change % (negative = inhibition) [11] 1.01% | Potency [12] | Potency [13] | activation [14] 0.75%

CCC(C)(C)C
7.52%: max response [6]
inactive: outcome [1] | activation [2] -3.95% | outcome [3] | outcome [16] | outcome [4] | outcome [5] | outcome [7] | max response [10] 11.7% | activity change % (negative = inhibition) [11] -4.13% | Potency [12] | Potency [13] | activation [14] -0.874%
-12.5%: max response [9]

CCCCOCCOCCOCCCC
-13.3%: max response [6]
inactive: outcome [1] | activation [2] 9.2% | outcome [3] | outcome [16] | outcome [17] | outcome [7] | outcome [8] | activity change % (negative = inhibition) [11] 3.11% | activation [14] -0.253% | activation [15] 0.513%

O=C(O)c1ccccc1[N+](=O)[O-]
inactive: outcome [1] | activation [2] 7.49% | outcome [3] | outcome [16] | outcome [17] | outcome [4] | outcome [5] | outcome [7] | outcome [8] | max response [10] 2.43% | activity change % (negative = inhibition) [11] 6.51% | activation [14] 2% | activation [15] 0.408%
-10.1%: max response [6]
-4.69%: max response [9]
